High-throughput results from PubChem BioAssay.
This is a sample that favours compounds with a hit; in the whole collection about 5.1% have one here.
RAM inhibit: inhibitors of the yeast RAM network. inhibition, % at 50 µM. actives 1.8% (n = 190,000). S. cerevisiae dse1pr::URA3 reporter, 5-FOA growth OD615, 2 d; analog-sensitive cbk1-as2 kinase mutant strain;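 active = inhibition above a set limit, 3 SD over mean compound inhibition, cut at about 8.4% in these data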;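 also: 0% = DMSO-only wells with no growth and 100% = 10 µM 1-NA-PP1 full growth; inhibition rescues growth on 5-FOA so higher OD means more RAM inhibition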
ROMK primary: human ROMK K+ channel modulation, primary screen; Tet-inducible ROMK, thallium flux fluorescence; actives lie on both sides; actives 2% (n = 130,000); B-score at 10 µM; AID 1918;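 active = signal ratio slope over the read window, or its plate-corrected B-score, at least 3 SD from the plate mean, either direction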;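 also: B-score of the F/F0 ratio slope over 7 to 12 s after thallium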
S1P3 antag: S1P3 (human) receptor antagonism; AID 485; Q99500; actives 0.27% (n = 170,000); CHO S1P3 NFAT-BLA reporter, FRET fluorescence, antagonist mode; inhibition, % at 4.98 µM;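 active = inhibition above the plate cutoff, the mean inhibition of test wells on that plate plus 3 SD, cut at about 28% in these data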;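 also: cells challenged with S1P at its EC80 of 0.8 µM; blue over green emission ratio from cleaved BLA substrate after 4 h stimulation; 0% = S1P-stimulated wells and 100% = unstimulated DMSO-only wells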
S1P4 agonist: agonists of human S1P4 receptor; O95977; S1P4-expressing cell line, agonist reporter assay; activation, % at 4.98 µM; actives 0.35% (n = 220,000); in the data active = activation above about 11%;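 also: 0% = DMSO vehicle and 100% = reference agonist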
S1P4 antag: human S1P4 receptor antagonism | O95977 | S1P4-expressing cells, antagonist mode, reporter read-out | inhibition, % at 4.98 µM | actives 0.26% (n = 220,000) | AID 1510; in the data active = inhibition above about 29%;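 also: 0% = wells stimulated with agonist and 100% = vehicle wells without agonist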
KCC2 mod: modulates chloride dependent transport by human KCC2; KCC2 cells, thallium flux FluoZin-2 fluorescence; B-score of Tl+ flux slope (higher = more flux/activation; lower = inhibition) at 10 µM; AID 1456; Q9H2X9; actives 2.2% (n = 190,000);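 active = thallium flux slope and its plate-corrected score both differing from the plate sample mean at a set confidence after two filtering rounds, in either direction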;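 also: slope of fluorescence scaled to starting intensity during 10 to 20 s after thallium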
Target sequence (Q9H2X9 whole entry, looked up): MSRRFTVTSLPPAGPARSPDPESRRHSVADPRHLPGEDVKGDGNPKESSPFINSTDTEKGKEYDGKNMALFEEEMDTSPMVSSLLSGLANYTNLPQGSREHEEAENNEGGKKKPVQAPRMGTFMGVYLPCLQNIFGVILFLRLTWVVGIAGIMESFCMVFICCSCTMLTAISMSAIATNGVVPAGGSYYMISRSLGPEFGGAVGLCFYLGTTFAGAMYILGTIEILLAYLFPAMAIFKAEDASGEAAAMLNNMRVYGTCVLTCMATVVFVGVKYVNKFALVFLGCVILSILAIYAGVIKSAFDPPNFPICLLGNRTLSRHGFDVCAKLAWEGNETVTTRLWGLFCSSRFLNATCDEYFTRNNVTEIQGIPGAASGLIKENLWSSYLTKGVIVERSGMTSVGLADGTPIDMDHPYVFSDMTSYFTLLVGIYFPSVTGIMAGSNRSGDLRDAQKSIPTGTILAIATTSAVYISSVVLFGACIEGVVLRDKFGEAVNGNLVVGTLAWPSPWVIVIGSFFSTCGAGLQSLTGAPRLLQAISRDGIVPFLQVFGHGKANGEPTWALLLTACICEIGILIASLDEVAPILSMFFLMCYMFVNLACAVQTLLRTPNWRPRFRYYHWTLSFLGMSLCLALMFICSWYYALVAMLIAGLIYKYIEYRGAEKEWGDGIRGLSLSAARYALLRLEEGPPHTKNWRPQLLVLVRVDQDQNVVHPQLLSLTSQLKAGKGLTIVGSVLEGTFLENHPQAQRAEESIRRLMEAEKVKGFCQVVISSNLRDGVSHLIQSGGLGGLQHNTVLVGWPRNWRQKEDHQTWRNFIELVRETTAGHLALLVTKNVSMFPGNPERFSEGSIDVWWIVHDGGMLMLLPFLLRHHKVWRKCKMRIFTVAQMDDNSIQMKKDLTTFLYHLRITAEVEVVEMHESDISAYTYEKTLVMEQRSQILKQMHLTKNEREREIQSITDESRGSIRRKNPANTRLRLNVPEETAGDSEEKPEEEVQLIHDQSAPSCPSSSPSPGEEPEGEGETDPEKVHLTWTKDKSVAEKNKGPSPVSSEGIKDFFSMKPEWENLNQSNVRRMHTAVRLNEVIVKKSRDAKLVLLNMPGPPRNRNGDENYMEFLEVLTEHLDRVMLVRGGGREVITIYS
KCC2 sec1: KCC2 (human) modulation, secondary assay; shares compounds with KCC2 mod; HEK293-KCC2, thallium flux, FluoZin2 fluorescence; active compounds read high; normalised thallium flux (F/F0 slope) at 10 µM; actives 15% (n = 3,700); AID 1713;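 active = thallium flux slope above the same plate's solvent-only control mean plus 3 SD; inconclusive = the two replicate wells disagree; inactive = no significant difference from solvent-only control wells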
KCC2 bumet counter: thallium flux despite bumetanide block in KCC2 cells, secondary assay 3 | shares compounds with KCC2 mod | HEK293-KCC2 + bumetanide/ouabain, thallium flux FluoZin2; active compounds read high | normalized thallium flux at 10 µM | actives 49% (n = 3,700) | AID 1714;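 active = thallium entry rate above the same plate's blocked-transporter control wells by more than 3 SD; inconclusive = the two repeat wells disagree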;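 also: raw slope of fluorescence over initial fluorescence between 10 and 20 s after thallium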
KCC2 sec2: confirmation of human KCC2 transport modulators; normalized thallium flux at 10 µM; actives 23% (n = 3,700); HEK293-KCC2, thallium flux FluoZin2 fluorescence; actives lie on both sides; F/F0 rise rate, 10–20 s post-thallium; shares compounds with KCC2 mod;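 active = thallium flux slope more than 3 SD above or below the plate's solvent-only control mean, mostly below; inconclusive = the two repeat wells disagreed; inactive = no significant shift from solvent-only controls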;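 also: raw slope with 0.1% DMSO as baseline and bumetanide as block control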
HEK counter1: counter-screen for KCC2 modulators: effect in parental HEK293 cells; thallium flux FluoZin2, ouabain; baseline-ratio fluorescence slope, 10–20 s after thallium; thallium flux rate (normalised fluorescence) at 10 µM; actives 46% (n = 3,700); shares compounds with KCC2 mod;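 active = thallium flux rate significantly above the same plate's solvent-only control wells, beyond their mean plus 3 SD; inconclusive = the two replicate wells gave conflicting results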
KCC2 ouabain: KCC2 (human) modulation, ouabain retest | raw Tl+ flux slope (below DMSO = inhibition, above = activation) at 10 µM | HEK293-KCC2, thallium flux FluoZin2 fluorescence; bidirectional: low = inhibitor, high = activator | actives 48% (n = 3,700) | shares compounds with KCC2 mod;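 active = thallium flux slope beyond 3 SD from same-plate DMSO control mean in most replicates, usually higher, sometimes lower; inconclusive = repeat tests gave conflicting results; inactive = no significant difference from controls in most replicates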;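 also: slope of initial-normalized fluorescence between seconds 10 and 20 after thallium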
HEK counter2: acts in parental HEK cells, second KCC2 counter-screen; shares compounds with KCC2 mod; HEK293 parental, thallium flux FluoZin-2 fluorescence slope; thallium flux slope at 10 µM; actives 33% (n = 3,700); AID 1718;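 active = thallium flux slope above the same plate's solvent-control mean plus 3 SD in both duplicate wells; inconclusive = duplicate wells that disagreed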;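 also: run without ouabain in cells lacking the KCC2 cotransporter; slope of fluorescence scaled to its starting value between 10 and 20 s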
Active calls of the source: *; ? = inconclusive; . = not tested or not shown.

SMILES	RAM inhibit	ROMK primary	S1P3 antag	S1P4 agonist	S1P4 antag	KCC2 mod	KCC2 sec1	KCC2 bumet counter	KCC2 sec2	HEK counter1	KCC2 ouabain	HEK counter2
CCNC(=S)NN=C1c2ccccc2-c2ccccc21	2	0.87	0	-1	-16	34*	0.018*	0.051*	0.033	0.067*	0.047*	0.016*
Cc1cc([N+](=O)[O-])ccc1NCc1ccccc1	1	-0.67	.	0	-8	-3.1*	0.006	0.0043	0.023*	0.0066	0.017*	0.009
CCOC(=O)N1CCC(NC(=O)Cn2ncc3ccccc32)CC1	1	.	-3	-1	-3	0.024	.	.	.	.	.	.
CC(C)Sc1nnc([C@H](Cc2c[nH]c3ccccc23)NC(=O)OC(C)(C)C)o1	1	-0.71	.	0	13	-6.3*	0.0069	0.0051	0.028*	?	0.013*	0.011
COCCNC(=S)N/N=C(\C)c1ccc2cc(OC)ccc2c1	4	-1.9	-4	1	-8	11*	0.0076	0.035*	0.033	0.014*	0.032*	0.011
Cc1ccc(/C=N/NC(=O)c2ccc(Br)o2)s1	2	0.61	-9	0	-2	5.3*	0.0091	0.0092*	0.033	?	0.021	0.012
COc1ccc(C(CNC(=O)c2cc3ccccc3o2)N2CCCCC2)cc1 (stereo unspecified)	2	-2.2	-2	2	-11	-0.15	.	.	.	.	.	.
COc1cccc(C2=NN(C(=O)c3ccccc3)C(O)(C(F)(F)F)C2)c1 (stereo unspecified)	3	0.43	.	0	7	3.2*	0.011	0.018*	0.033	0.012*	?	?
O=C1N/C(=N/N=C/c2ccccc2)SC1(c1ccccc1)c1ccccc1	6	0.98	.	0	9	0.34	.	.	.	.	.	.
O=C(CSc1nnc(CNc2ccccc2)o1)N1CCc2ccccc21	2	.	2	0	-7	-1	.	.	.	.	.	.
CC1CCN(C(=O)c2[nH]cnc2C(=O)N[C@@H](C)C(=O)OCc2ccccc2)CC1	.	.	.	.	.	-0.075	.	.	.	.	.	.
CSc1nc2sc3c(c2c(=O)n1C1CCCCC1)CCN(C)C3	0	-0.35	.	-1	-6	0.32	0.016	0.0039	0.031	0.0079	0.016	0.01
CSc1ncccc1C(=O)NC(C)C1CC2CCC1C2 (stereo unspecified)	-1	0.2	-8	1	-2	-1.1	.	.	.	.	.	.
Cc1cc(C)cc(N(C(=O)CCC(=O)Nc2ccccn2)C(C(=O)NC(C)C)c2ccc(O)cc2)c1 (stereo unspecified)	4	0.11	-2	0	-2	-0.15	.	.	.	.	.	.
O=C1CNC(=S)N1c1nc2ccccc2s1	.	0.055	5	-1	-3	5.3*	0.0069	0.01*	0.031	0.011*	0.021	0.012*
O=C(Nc1ccc2c(c1)Cc1ccccc1-2)c1ccco1	6	0.56	.	1	-14	.	?	0.05*	0.032	0.023*	0.028	0.013*
CC(C)CC(c1nnnn1C1CCCCC1)N1CCN(c2ncccn2)CC1 (stereo unspecified)	-1	0.24	23	0	0	0.64	.	.	.	.	.	.
Fc1ccccc1CSc1nncn1NC/C=C/c1ccccc1	0	.	.	-5	-4	-4.8*	0.0073	0.0086*	?	0.0075	0.017	0.011
O=C1CCN(S(=O)(=O)c2ccccc2)CCN1CCOCc1ccc(Cl)cc1	.	.	.	.	.	-0.51	.	.	.	.	.	.
COCCSc1nc(N)c2c3c(sc2n1)CN(C)CC3	.	.	-1	1	-7	-0.37	.	.	.	.	.	.
CCOc1cc(/C=N/NC(=O)CN(CCc2ccccc2)S(=O)(=O)c2ccc(NC(C)=O)cc2)ccc1O	1	.	0	0	-8	-6.4*	0.0073	0.0051	0.036	0.0042	?	0.01
Cc1csc(NC(=O)CSc2nnc(-c3cccs3)n2C)n1	4	-0.058	-10	0	-7	-3*	0.0078	0.0064	0.032	0.0068	0.02	0.011
COc1ccccc1C(=O)NC1CCN(C(=S)NCCc2ccccc2)CC1	1	-1.6	16	1	-10	-3.1*	0.007	0.0045	0.025*	0.0078	?	0.011
Cc1ccc(-n2sc3ccccc3c2=O)cc1S(=O)(=O)N1CCCCC1	7	0.25	-8	0	1	1.2	.	.	.	.	.	.
Cc1nc([N+](=O)[O-])cn1Cc1cccc([N+](=O)[O-])c1	0	.	-8	0	9	-0.05	.	.	.	.	.	.
SMILES	RAM inhibit	ROMK primary	S1P3 antag	S1P4 agonist	S1P4 antag	KCC2 mod	KCC2 sec1	KCC2 bumet counter	KCC2 sec2	HEK counter1	KCC2 ouabain	HEK counter2
Cc1nc2ncccn2c1-c1csc(Nc2ccccc2)n1	1	-1.4	-22	-2	-4	-1.2	.	.	.	.	.	.
COc1ccc(-n2nc(C(=O)NCC(=O)NCc3ccco3)c3ccccc3c2=O)cc1	2	-0.21	26	1	14	.	.	.	.	.	.	.
O=C(CCCc1nc2ccccc2s1)NCc1ccc(F)cc1	1	-1.2	-14	0	-9	-4*	0.014*	0.018*	0.034	0.012*	0.023	0.012*
Cc1[nH]n(-c2ccccc2)c(=O)c1C(=O)c1cccc(F)c1	-1	0.12	9	-1	3	0.54	.	.	.	.	.	.
O=C(O)CCC(=O)NNC(=O)c1ccc([N+](=O)[O-])cc1	.	.	-18	1	-10	.	.	.	.	.	.	.
COc1ccc(CN(C(=O)c2ccc(-c3ccccc3)[nH]2)C(C(=O)NC(C)(C)C)c2ccncc2)cc1 (stereo unspecified)	0	0.027	-6	1	-6	-4.9*	0.0085	0.0072	?	0.0073	0.016*	0.01
O=C(Cc1ccccc1)Nc1cc(C(=O)c2ccccc2)ccc1N1CCOCC1	3	-0.13	.	1	-6	.	.	.	.	.	.	.
